Measurements as given in PubChem BioAssay.
Results filed as inconclusive are left out. A number with no mark means an inactive call.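 The calls were made as follows: active = viability at or below 27.92% in each of two runs, the all-compound median minus 4 SD; inconclusive = no clear call, values can overlap the other calls; inactive = the rest.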

Experiment: viability of PTEN-null HCT116 cells – cell-based, HCT116 clonal line, CellTiter-Glo, pilot screen (AID 824);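 also: 0% = 20 µM Hyamine control and 100% = vehicle cell control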
Settings: HCT116 PTEN-deleted viability, 60 h, at 10 µM, stronger effect = lower value

Structure (SMILES)	viability [%]
CCOC(=O)Cn1c(CCC(=O)O)ccc1-c1ccc(F)cc1	101
CCCc1cc(C(=O)Nc2ccc(C(C)=O)cc2)no1	104
CCOC(=O)CN1C(=O)C(=O)c2cccc(C)c21	92.4
CCOc1ccc(NC(=O)C(C)Sc2nnc(C)n2C)cc1 (centres undefined)	93.9
COc1cccc(CNC(=O)Cn2c(=O)oc3ccccc32)c1OC	91
Oc1c(C(c2ccccc2)N2CCc3ccccc3C2)sc2ncnn12 (centres undefined)	93.3
CCSc1nnc(N2C(=O)CC(c3ccsc3)C3=C2CC(C)(C)CC3=O)s1 (centres undefined)	94.9
Cc1ccnc2c(N3C(=O)C4C5C=CC(C5)C4(C)C3=O)cccc12 (centres undefined)	95.5
CCN(CC)C(=O)c1ccc(CS(=O)(=O)c2ccc(OC)cc2)o1	95.3
CCCCCn1c(=O)[nH]c2cc(C(=O)NCCCN3CCCCC3)ccc2c1=O	77.5
CC(C)c1nccn1S(=O)(=O)c1cc(Cl)ccc1Cl	97.2
CCOC(=O)N1CCC(NC(=O)C2CCCN(C(=O)c3cc4sccc4n3C)C2)CC1 (centres undefined)	95.7
CCCCNC(=O)Cn1c(=O)n(C)c2ccccc21	101
Cc1c(C#N)c2ccccc2n1CC(=O)N1CCc2ccccc2C1	92.7
O=C(COc1ccc2ccccc2c1)N1CCCC1	101
CCC(=O)N1CCN(c2nc(-c3ccccc3)c3c(c2C#N)CCCC3)CC1	73.1
CC1(C)CC(=O)c2cnc(NC(=O)Cc3ccc(Cl)cc3)nc2C1	90.6
CCOCCOc1nc2c(c(=O)n(C)c(=O)n2C)n1Cc1ccc(C)cc1	79
CCN(C(=O)c1cc(Cl)ccc1OC)c1ccccc1	90
Cc1cccc(-n2ncc3c(N(CCO)CCO)ncnc32)c1	101
N#CCCN1CCN(S(=O)(=O)c2ccc(S(=O)(=O)NC3CCCCC3)cc2)CC1	97.8
Cc1c(C)c2ccc(OC3CCCCC3=O)cc2oc1=O (centres undefined)	101
COc1ccc(-n2c(Cc3cccn3C)nnc2SCC(=O)Nc2ccc(Cl)cc2)cc1	51.3
Cc1cc(C(N)=O)c2cc(Br)ccc2n1	96.5
